# Several values for one entry are separate records, joined by “and”; a condition that tells them apart may be missing. Identical values can stand only once. Activity calls are given as the source filed them. Rule for the calls: active = hit-call score of the fitted dose curve at least 0.9, where 1 is the maximum; inactive = score below 0.9.
# Read-out: TIMP metallopeptidase inhibitor 2 (TIMP2), TIMP2 (gene 7077)
# Assay: BSK_hDFCGF_TIMP2: BioMAP Diversity Plus: hDFCGF Assay for TIMP metallopeptidase inhibitor 2 (TIMP2) Biomarker Activity (AID 2284289)
# Conditions: primary human foreskin fibroblasts
# Method: BSK_hDFCGF is a cell-based, multiplexed-readout assay that uses foreskin fibroblast, a human skin primary cell, with measurements taken at 24 hours after chemical dosing in a 96-well plate.BSK_hDFCGF_TIMP2 is an assay component measured in the BSK_hDFCGF assay. It measures TIMP-2 antibody related to regulation of gene expression using ELISA technology.Data from the assay component BSK_hDFCGF_TIMP2 was analyzed at the endpoint, BSK_hDFCGF_TIMP2, in the positive analysis fitting direction relative to DMSO as the negative control and baseline of activity. Using a type of binding reporter, gain or loss-of-signal activity can be used to understand protein changes. To generalize the intended target to other relatable targets, this assay endpoint is annotated to the 'protease' intended target family, where the subfamily is 'matrix metalloproteinase'.
# The levels of cell surface (or secreted, indicated by the prefix "s") biomarker endpoints were measured by ELISA. Overt cytotoxicity to cells in confluent adherent cultures (all systems other than the BT system) was assessed by measuring total protein levels using sulforhodamine B (SRB) staining in parallel cultures at the time of biomarker measurements, indicated as SRB endpoints. For proliferation assays for adherent cell types, individual cell types are cultured at sub-confluence and relative cell numbers quantified by SRB staining at time points optimized for each system (48 h: 3C and CASM3C systems; 72 h: BT and HDF3CGF systems; 96 h: SAg system). SRB was performed by staining cells with 0.1% SRB after fixation with 10% TCA and reading wells at 560 nm.Viability and proliferation of PBMC (T cells) was quantified by Alamar Blue reduction for the SAg and BT systems. For PBMC viability (referred to as PBMC Cytotoxicity within the assay endpoint names), cells were plated (75,000/well in a 96-well plate) and then chemical samples added for 1 h before addition of activators, SEB and TSST-1 (20 ng/mL final concentration each). Cells were incubated for 90 h. Then, Alamar Blue (20 uL/well) (Invitrogen, Cat DAL1100) was added for 6 h, and the plates were read with a fluorescence microplate reader at 546/580 nm (excitation/emission). For PBMC proliferation, cells were plated and activated as above but incubated for only 16 h prior to addition of Alamar Blue. Plates were read after 6 h.
SMILES,outcome,AC50
NCC(F)(F)C(F)(F)C(F)(F)C(F)(F)F,inactive,
C[Si](C)(C)C(F)(F)C(F)(F)C(F)(F)F,inactive,
FC(F)(F)COC(OCC(F)(F)F)OCC(F)(F)F,inactive,
OC(O)(C(F)C(O)(O)C(F)(F)F)C(F)(F)F,,7.41 µM (active) and 22.4 µM (active)
O=S(=O)(O)CCC(F)(F)C(F)(F)C(F)(F)C(F)(F)C(F)(F)C(F)(F)F,inactive,
O=C(Cl)C(F)(F)C(F)(F)C(F)(F)C(=O)Cl,inactive,
FC(F)C(F)(F)COCC1CO1 (stereo not given),inactive,
FC(F)=C(F)C(F)(F)C(F)(F)C(F)(F)C(F)(F)C(F)(F)C(F)(F)F,inactive,
FC(F)(F)C(F)(F)C(F)(F)C(F)(F)C(F)(F)C(F)(F)I,inactive,
OCCC(F)(F)C(F)(F)C(F)(F)C(F)(F)F,inactive,

# — PubChem BioAssay (EPA / NIEHS)
